Results with a measured potency or affinity are listed apart. Calls of active or inactive are those of the source.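 The calls were made as follows: active = every repeat run showing a signal drop whose fitted half-maximal concentration is at most twice the top tested concentration; inconclusive = repeat runs disagree, or flat partial drop, or poor fit; inactive = the rest.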

The assay is described as follows: general mammalian cell viability loss – activator set, cherry-pick, cytotoxicity control for miR-122 modulator project, dose response (AID 720690).

`CC(=O)c1cccc(S(=O)(=O)NCC2CCCCC2)c1`: the result was inactive.
Next, `O=C(NCCCN1CCCC1)c1ccc(CSCc2cccc(Cl)c2)o1`: “inactive”; `CCN(C[C@H]1N[C@@H](CO)[C@@H]1c1ccc(C2=CCCC2)cc1)C(=O)c1cccnc1`: “inactive”.
As for `C[C@@H]1CN([C@H](C)CO)S(=O)(=O)c2ccc(/C=C/c3ccccc3)cc2O[C@@H]1CN(C)C(=O)c1cccnc1`, the entry is “inactive”; as for `CC(C)C(=O)Nc1ccc2c(c1)C(=O)N(C)[C@@H]1CC[C@H](CC(=O)NCc3cccc(F)c3)O[C@H]1CO2`, “inactive”.
Next, `CN1C(=O)c2cc(NC(=O)c3ccc(C(F)(F)F)cc3)ccc2OC[C@H]2O[C@H](CC(=O)O)CC[C@@H]21`: “inactive”.
With `CCCNC(=O)N1[C@H](CO)[C@@H](c2ccccc2)[C@H]1CNC(=O)c1ccccc1`, the call was inactive.
As for `COCC(=O)Nc1ccc2c(c1)C(=O)N(C)[C@H]1CC[C@@H](CC(=O)NC3CCCC3)O[C@H]1CO2`, the entry is “inactive”.
As for `CC(C)NC(=O)Nc1ccc2c(c1)C(=O)N(C)[C@@H]1CC[C@@H](CC(=O)NCC(F)(F)F)O[C@@H]1CO2`, the entry is “inactive”; as for `C[C@@H]1CN([C@@H](C)CO)S(=O)(=O)c2ccc(C3=CCCCC3)cc2O[C@@H]1CN(C)C(=O)Cc1ccncc1`, “inactive”; as for `CC(C)NC(=O)N(C)C[C@H]1Oc2cc(C#C[C@H](C)O)ccc2S(=O)(=O)N([C@@H](C)CO)C[C@H]1C`, “inactive”.
Next, `NS(=O)(=O)c1ccc(Nc2nc(-c3cccnc3)cs2)cc1`: “inactive”; `CN(C)C(=O)C[C@@H]1CC[C@@H]2[C@@H](COc3ccc(NC(=O)C4CC4)cc3C(=O)N2C)O1`: “inactive”.
As for `COc1cccc(NC(=O)N(C)C[C@@H]2Oc3ncc(C#Cc4ccncc4)cc3C(=O)N([C@@H](C)CO)C[C@H]2C)c1`, the outcome was inactive.
On to `CCNC(=O)C[C@@H]1CC[C@H]2[C@@H](COc3ccc(NC(=O)c4ccc(C(F)(F)F)cc4)cc3C(=O)N2C)O1`, for which the outcome was inactive.
As for `CCCC(=O)Nc1ccc2c(c1)C(=O)N(C)[C@@H]1CC[C@H](CC(=O)NCCOC)O[C@H]1CO2`, the entry is “inactive”; as for `Cc1ccc(C2CC(C(F)(F)F)n3nc(C(=O)NCc4ccco4)cc3N2)cc1` (stereo not drawn), “inactive”; as for `CO[C@H]1CN(C)C(=O)c2cc(NC(=O)c3cccc(Oc4ccccc4)c3)ccc2OC[C@@H](C)NC[C@H]1C`, “inactive”.
As for `CC(C)CC#Cc1ccc2c(c1)O[C@H](CN(C)C(=O)c1cnccn1)[C@H](C)CN([C@H](C)CO)S2(=O)=O`, the entry is “inactive”.
`CCN(CC)CCNc1nc(-c2ccccc2)nnc1C(F)(F)F`: the result was inactive.
On to `COc1ccc(N2CCc3c(C)nc4c(OC)cc(OC)cc4c32)c(OC)c1`, for which the result was inactive.
Next, `C[C@H](CO)N1C[C@H](C)[C@@H](CN(C)C(=O)C2CCOCC2)Oc2cc(C#Cc3ccncc3)ccc2S1(=O)=O`: “inactive”.
As for `O=C(Nc1ccc(F)cc1)N1C[C@@H]2[C@H](c3ccccc31)[C@H](CO)N2C(=O)Cc1ccccc1`, the entry is “inactive”.
`CNC(=O)C[C@H]1CC[C@@H]2[C@@H](COc3ccc(NC(=O)C(C)C)cc3C(=O)N2C)O1`: the outcome was inactive.
Next, `Cc1nn(C)cc1NC(=O)C[C@@H]1CC[C@@H]2[C@@H](COc3ccc(NC(=O)Nc4cccc(Cl)c4)cc3C(=O)N2C)O1`: “inactive”; `COc1cccc(NC(=O)Nc2ccc3c(c2)C(=O)N(C)[C@@H]2CC[C@H](CC(=O)O)O[C@H]2CO3)c1`: “inactive”; `O=C(Cn1c(=O)c2ccccc2n(CC(=O)N2CCCCC2)c1=O)N1CCCCC1`: “inactive”.
Next, `CC(=O)N(C)C[C@H]1Oc2cc(/C=C/c3ccccc3)ccc2S(=O)(=O)N([C@@H](C)CO)C[C@H]1C`: “inactive”; `CCCNC(=O)Nc1ccc2c(c1)C(=O)N(C)[C@@H]1CC[C@@H](CC(=O)NCC3CCCCC3)O[C@@H]1CO2`: “inactive”.
As to `CC(=O)Nc1ccc2c(c1)C(=O)N(C)[C@H]1CC[C@H](CC(=O)Nc3ccccc3Cl)O[C@@H]1CO2`, the result was inactive.
In the case of `CCNC(=O)Nc1ccc2c(c1)C(=O)N(C)[C@H]1CC[C@H](CC(=O)Nc3ccccc3F)O[C@@H]1CO2`, the result was inactive.
Next, `COCC(=O)Nc1ccc2c(c1)C(=O)N(C)[C@@H]1CC[C@@H](CC(=O)NC3Cc4ccccc4C3)O[C@@H]1CO2`: “inactive”.
Consider `COc1cccc(-c2ccc3c(c2)O[C@H](CN(C)C(=O)C2CCOCC2)[C@H](C)CN([C@H](C)CO)S3(=O)=O)c1`, for which the call was inactive.
As for `CN1C(=O)c2cc(NC(=O)c3cccs3)ccc2OC[C@@H]2O[C@@H](CC(=O)N3CCOCC3)CC[C@H]21`, the entry is “inactive”; as for `CCOC(=O)c1ccc(NC(=O)c2ccc(CN3CCOCC3)cc2)cc1`, “inactive”; as for `C[C@H](NC(=O)C[C@@H]1CC[C@H]2[C@H](COc3ccc(NS(=O)(=O)c4ccc(Cl)cc4)cc3C(=O)N2C)O1)c1ccccc1`, “inactive”.
Next, `O=C(c1ccco1)N1CCN(C2CC(=O)N(c3ccccc3)C2=O)CC1` (stereo not drawn): “inactive”; `C[C@@H]1CN([C@H](C)CO)C(=O)c2cc(-c3cccc(C#N)c3)cnc2O[C@H]1CN(C)C(=O)C1CCC1`: “inactive”.
Next, `CO[C@H]1CN(C)C(=O)c2cc(NC(C)=O)ccc2OC[C@@H](C)N(C(=O)CC2CC2)C[C@H]1C`: “inactive”; `CCC(=O)N(C)C[C@H]1Oc2cc(C#Cc3ccccc3)ccc2S(=O)(=O)N([C@@H](C)CO)C[C@H]1C`: “inactive”.
Regarding `N#Cc1cccc(NC(=O)Nc2cccs2)c1`, the result was inactive.
Consider `O=C(CC(F)(F)F)N1C[C@@H]2[C@H](c3ccccc31)[C@@H](CO)N2C(=O)C1CCCC1`, for which the compound was classed as inactive.
As for `Cc1cc(C)c2c(c1)/C(=C/C(=O)c1ccc(Br)s1)C(=O)N2`, the entry is “inactive”.

For the origin of these results see PubChem BioAssay AID720690 (Broad Institute, 2013).
